# Screening results (PubChem BioAssay)
# VDR inh = vitamin D3 receptor (human) inhibition; actives 0.93% (n = 400,000); VDR-SRC2-3 peptide fluorescence polarization, 2 h; P11473; AID 504847; Potency, µM, actives largely listed as inhibitors
#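 After 23 nl compound addition and a short centrifugation, plates sat for 2 hours at ambient temperature; polarization of fluorescence then indicated loss of VDR binding to peptide SRC2-3.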
# G9a block = blocks human histone lysine methyltransferase G9a | G9a H3K9 monomethylation, AlphaScreen, 2 h | Potency, µM (highest dose often 102 µM), most hits filed as inhibitors | actives 8.8% (n = 350,000) | AID 504332; note: nearly all actives have a fitted effect of over 75% in size
#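 Step 1: enzyme (final 20 nM) with compound, 15 min RT. Step 2: substrate peptide 500 nM and SAM 20 uM, 2 h RT. Step 3: anti-H3K9me1 antibody and AlphaScreen beads, 10 min, then plate read.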
# 12-LOX inh = blocks human arachidonate 12S-lipoxygenase | P18054 | purified 12hLO, xylenol orange hydroperoxide absorbance | Potency, µM (doses to about 108 µM), hits mostly inhibitors | actives 1.1% (n = 580,000) | AID 1671190
# Target sequence (P18054 whole entry, looked up): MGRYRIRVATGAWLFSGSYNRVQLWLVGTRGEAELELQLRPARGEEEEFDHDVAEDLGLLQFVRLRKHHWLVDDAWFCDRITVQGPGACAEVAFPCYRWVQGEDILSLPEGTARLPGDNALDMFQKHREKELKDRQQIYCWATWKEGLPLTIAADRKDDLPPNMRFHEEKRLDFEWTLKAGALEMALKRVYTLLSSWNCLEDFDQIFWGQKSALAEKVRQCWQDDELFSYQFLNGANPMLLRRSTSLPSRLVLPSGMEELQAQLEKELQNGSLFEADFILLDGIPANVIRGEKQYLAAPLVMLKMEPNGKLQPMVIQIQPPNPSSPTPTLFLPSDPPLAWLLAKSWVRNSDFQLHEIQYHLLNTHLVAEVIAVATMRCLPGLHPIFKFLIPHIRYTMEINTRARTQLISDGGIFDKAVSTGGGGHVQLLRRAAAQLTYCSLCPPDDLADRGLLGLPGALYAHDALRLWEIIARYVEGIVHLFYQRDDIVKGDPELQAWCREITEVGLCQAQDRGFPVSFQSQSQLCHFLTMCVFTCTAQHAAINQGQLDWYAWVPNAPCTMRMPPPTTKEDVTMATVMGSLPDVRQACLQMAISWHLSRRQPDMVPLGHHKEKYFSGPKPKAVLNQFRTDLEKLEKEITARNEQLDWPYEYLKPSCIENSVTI
#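 Purified human 12hLO at 150 nM in 25 mM Hepes, 0.01% Triton X-100, pH 7.0, preincubated 15 min at room temperature with compound. Reaction started with 40 uM arachidonic acid, 30 min at room temperature. Hydroperoxide measured by Fe-xylenol orange, 573/405 nm absorbance ratio.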
# Sfp inh = Sfp phosphopantetheinyl transferase inhibition; Biochemical Sfp PPTase activity, qHTS; Potency, µM, actives largely listed as inhibitors; Q9F4F7; actives 3.5% (n = 310,000);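 note: the enzyme is Sfp with the accession as filed and its product quenches rhodamine fluorescence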
#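 With Hepes-Na pH 7.6 buffer containing 10 mM MgCl2, Sfp (15 nM) modified BHQ-2-YbbR (12.5 uM) using rhodamine-CoA (5 uM). Two reads 30 minutes apart at 525/598 nm yielded each well's rate.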
# GRP78 ERSR act = induces the endoplasmic reticulum stress response in human glioma cells; AID 602332; U87-MG GRP78 promoter luciferase reporter, 16 h; actives 0.02% (n = 420,000); Potency, µM, most hits filed as activators; note: series mostly up to about 76 µM; nearly all actives have a fitted effect of over 35% in size
#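 Stably transfected U87-MG human glioma cells carrying a GRP78-based luminescent sensor were seeded at 1000 cells/well, pin-dosed with compounds and incubated 16 h. Luciferase reagent was then added, and end-point luminescence was read after 10 min at room temperature.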
# Numbers stand for hits; i = inactive; ? = inconclusive; nt = not tested or not shown; ! = not active in a repeat; [ ] = remark or other dose. The entries come from a sample that favours hits as a whole. Calls come from the whole dose curve; as a rule, active = well fitted curve in the direction sought with a large enough effect; inconclusive = small, poorly fitted or top-dose-only effect, or another doubt; inactive = no such curve, though single readings can be large; an effect the other way counts as inactive or inconclusive.
SMILES,VDR inh,G9a block,12-LOX inh,Sfp inh,GRP78 ERSR act
Nc1nc2c(s1)C(=O)CC(c1ccccc1)C2 (stereo not given),i,i[12.7 µM],i,45µM,i
Oc1ccc2oc3c(c2c1C=NCc1ccncc1)CCCC3,i,71µM,?,50µM,i
CCCCc1nc2ccccc2n1CC(O)c1ccc(F)cc1 (stereo not given),nt,nt,i,nt,nt
Cc1nc2ccc(Cl)cc2cc1C(=O)NCc1ccc(C(N)=O)cc1,nt,nt,i,nt,nt
CN(C)c1cccc(C(=O)NCC2CCN(c3cc(-c4ccccc4)[nH]n3)CC2)c1,nt,nt,i,nt,nt
CC1(C)CC(=O)C=C(Nc2cccc(F)c2)C1,i,i,i,i,i
CCCC(=O)NC(=S)Nc1sc2c(c1C(N)=O)CCC2,i,7.9µM,?,40µM,i
CC(C)n1cc(CN2CC[C@@H](c3ccc4ccccc4c3)[C@H](O)C2)cn1,nt,nt,i,nt,nt
Cc1ccc(S(=O)(=O)Nc2cccc(-c3ccc(N4CCCCCC4)nn3)c2)cc1C,i,i,i,i,i
CCOC(=O)C1=C(C)N(c2ccc(C)cc2)C(=O)/C1=C\c1cccs1,i,nt,i,i,i
CCOC(=O)N1CCN(CC(=O)c2ccc3c(c2)CCN3C(C)=O)CC1,i,31.6µM,i,i,i
COc1ccccc1N1CCN(/N=C/c2cccc(O)c2)CC1,i,i,i,i,i
Fc1ccc(OCc2nc(C3CCCN3)no2)cc1 (stereo not given),nt,nt,i,nt,nt
Cc1ccc2nc(C)cc(N/N=C/c3ccccc3O)c2c1,?,i,i,i,i
CCCCOc1ccc(NC(=O)Nc2nnc(C)s2)cc1,i,79.4µM,i,i,i
CCOc1ccc(-n2ccnc(SCC(=O)Nc3ccc(OC)cc3OC)c2=O)cc1,?,35µM,i,nt,i
CCN(c1ccccc1)S(=O)(=O)c1ccc(Cl)c(NC(=O)CN2CCCCCC2)c1,i,i,i,56µM,i
O=C(O)c1ccc(N/N=C2/CCSc3ccc(F)cc32)cc1,i,50.1µM,?,i,i
CN1CCN(C(=O)CNc2nc(Cl)nc3nc[nH]c23)CC1,nt,nt,i,nt,nt
O=C1C(Cl)=C(N2CCCCC2)C(=O)C(Cl)=C1c1cnc(N2CCCCC2)s1,?,2.2µM,nt,18µM,i
Cc1nc2c3ccccc3nc(NNC(=O)CCC(=O)N3CCN(c4ccccc4)CC3)n2n1,i,i,i,i,i
Oc1[nH]c2ccccc2c1N=Nc1nc(Nc2ccccc2)nc(N2CCOCC2)n1,i,i,i,16µM,i
Cc1ccc(NC(=S)NNC(=O)c2csc(C)c2)cc1,nt,nt,i,nt,nt
CC(C(=O)N1CCNC1=O)N(C)Cc1ccc(Cl)cc1Cl (stereo not given),nt,nt,i,nt,nt
O=C(N=C1c2ccccc2CN1c1ccc(F)cc1)c1ccc(Cl)nc1,i,22µM,i,i,i
SMILES,VDR inh,G9a block,12-LOX inh,Sfp inh,GRP78 ERSR act
COc1ccc(-c2cc3c(=O)n(CCNC(=O)c4ccoc4)ccn3n2)cc1,nt,nt,i,nt,nt
Oc1ccc(O)cc1,i,6µM,?,?,i
COCCN=c1scc(-c2cccs2)n1/N=C(\C)c1ccco1,i,31.6µM,i,i,i
O=C(CSc1ncnc2sc3c(c12)CCC3)NCc1ccc(F)cc1,nt,nt,i,nt,nt
Cc1ccccc1NCc1ccc(O)c2ncccc12,?,1.1µM,?,i,i
O=C(O)c1ccc2ncsc2c1,i,?,45µM,i,i
O=C1NC2(CCN(C(=O)c3cccnc3)CC2)COc2ccccc21,nt,nt,i,nt,nt
S=C(/N=c1/sccn1Cc1ccccc1)NC1CC1,i,50.1µM,?,i,i
Cn1c(=O)c2cn3c(c2n(C)c1=O)C(c1ccccc1)CC(c1ccccc1)=N3 (stereo not given),i,8.91µM,?,i,i
Cc1ccc2c(c1)C(c1ccccc1)N(C(=O)c1ccc(Br)o1)CC(=O)N2 (stereo not given),i,39.8µM,?,i,i
c1ccc(-c2nc(N3CCCC3)nc3ccccc23)cc1,i,?,i,40µM,i
CC/C=C\C/C=C\C/C=C\CCCCCCCC(=O)O,22µM!,18µM!,i,79µM!,i
CCc1oc(C(=O)OC)cc1CSC(=N)N,i,50µM,i,i,i
CCOC(=O)CSc1nc(N2CCCCC2)c2c(c1C#N)CCCC2,nt,nt,i,nt,nt
COc1cc(C)ccc1C(C)C,nt,nt,i,nt,nt
CCN(CC)C(=O)C1CCCN(C/C=C/c2ccccc2)C1 (stereo not given),i,10µM,i,i,i
O=C(Nc1ccc(S(=O)(=O)Nc2ncccn2)cc1)C1=COCCO1,i,32µM,i,nt,i
COc1ccc(N2CCN(C(=O)c3nc(-c4ccc(Cl)cc4)n4c3CCCCC4)CC2)cc1,i,11µM,i,nt,i
Cc1nc2sc3c(c2c2nc(C(=O)NCC(C)C)nn12)CC(C)(C)OC3,nt,nt,i,nt,nt
O=S(=O)(Nc1ccccc1N1CCCCC1)c1ccc(F)cc1F,i,i,i,i,i
O=C(/C=C/c1ccco1)c1cccc([N+](=O)[O-])c1,70.8µM,nt,25.1µM,nt,i
Cc1ccccc1C(=O)N1CCC(C(=O)Nc2ccc(S(=O)(=O)N3CCCCC3)cc2)CC1,i,nt,45µM,i,i
N#Cc1nc(COc2ccccc2Cl)oc1N1CCCCCC1,i,i,i,i,i
C[C@@H]1OC(OC2CC[C@@]3(C)C(CC[C@@]4(C)C3CC=C3C5CC(C)(C)CC[C@]5(C(=O)OC5OCC(O)[C@@H](O)[C@@H]5OC5O[C@@H](C)[C@H](O[C@H]6OC(CO)C(O)C(O)C6O)C(O)C5O)C(O)C[C@@]34C)C2(C)C)C(O)C(O)[C@H]1OC1OCC(O)C(O)[C@H]1O (stereo not given in full),i,nt,nt,i,i
O=C(Nc1cccc(S(=O)(=O)NC2=NCCC2)c1)c1ccccc1F,i,nt,i,nt,i
SMILES,VDR inh,G9a block,12-LOX inh,Sfp inh,GRP78 ERSR act
O=C1CC2(CCN(CC3CCCC3)C2)Nc2ccccc2N1 (stereo not given),nt,nt,i[6.33 µM],nt,nt
O=C(O)/C=C/c1ccc(O)c(O)c1,i,10.6µM,i,56.2µM!,i
Cc1ccn2c(Nc3ccc4c(c3)OCO4)c(-c3ccco3)nc2c1,i,4.5µM,i,nt,i
COc1cccc(CNC(=O)C(c2ccccc2)c2ccccc2)c1,nt,nt,i,nt,nt
Brc1ccc2nc(-c3ccco3)c(Cc3ccccc3)n2c1,nt,nt,14.1µM,nt,i
NC(=S)N/N=C/c1cn(-c2ccccc2)nc1-c1cccnc1,28µM,i,i,i,i
